Results filed as inconclusive are left out. The source made the active and inactive calls. Rule for the calls: active = hit-call score of the fitted dose curve at least 0.9, where 1 is the maximum; inconclusive = response in the unintended direction; inactive = score below 0.9.
biological target: human Retinoid X Receptor beta (RXRb), RXRB (gene 6257) (UniProt P28702); assay: ATG_RXRb_TRANS: Attagene TRANS-FACTORIAL HepG2 Assay for human Retinoid X Receptor beta (RXRb) (AID 2283013)
Protocol: ATG_TRANS is a cell-based, multiplexed-readout assay that uses HepG2, a human liver cell line, with measurements taken at 24 hours after chemical dosing in a 24-well plate.ATG_RXRb_TRANS is one of 30 assay component(s) measured or calculated from the ATG_TRANS assay. It is designed to make measurements of mRNA induction, a form of inducible reporter, as detected with fluorescence intensity signals by Reverse transcription polymerase chain reaction (RT-PCR) and Capillary electrophoresis technology.Data from the assay component ATG_RXRb_TRANS was analyzed into 1 assay endpoint. This assay endpoint, ATG_RXRb_TRANS, was analyzed in the positive analysis fitting direction relative to DMSO as the negative control and baseline of activity. Using a type of inducible reporter, measures of mRNA for gain-of-signal activity can be used to understand the reporter gene at the transcription factor-level as they relate to the gene RXRB. Furthermore, this assay endpoint can be referred to as a primary readout, because this assay has produced multiple assay endpoints where this one serves a reporter gene function. To generalize the intended target to other relatable targets, this assay endpoint is annotated to the nuclear receptor intended target family, where the subfamily is non-steroidal.
Human liver HepG2 cells are transiently transfected with multiple reporter transcription units (MRTUs) in 6-well plates using FuGene 6 reagent (Roche; 3 ml FuGene/1 mg DNA). The MRTU constructs are regulated by a cis-regulating element (promoter). […] A major difference between the CIS and TRANS system is that in CIS activities of endogenous TFs are measured, whereas the TRANS assay evaluates changes in activities of exogenous, chimeric NR-Gal4 proteins. […] At the end of 24 hour incubation, total RNA was isolated using TriZol reagent (Invitrogen). The isolated RNA is then reverse-transcribed using oligo(dT) primer and Mo-MLV reverse transcriptase (Invitrogen) with DNAse I (Ambion) treatment for 30 min. The one-tenth of the produced cDNA was amplified by PCR using Taq DNA polymerase (Invitrogen) and two reporter sequence-specific primers. The PCR products were fluorescently labeled by primer extension with 6-arboxyfluorescein (6-FAM) 5'-labeled reporter sequence-specific primer (2 min at 95 C, 20 s at 68 C and 10 min at 72 C) and these products were digested with 5U of HpaI (New England Biolabs) for 2h at 37 C. The fragments were purified using Qiaquick PCR columns (Qiagen), analyzed on an ABI 3130xL genetic analyzer (Applied Biosystems) with peak positions identified by using a set of X-rhodamine (ROX)-labeled MapMarker1000 molecular weight standards (BioVentures). The raw capillary electrophoresis data was processed using Attagraph software (Attagene).

Sequence of human Retinoid X Receptor beta (RXRb), RXRB (gene 6257) (P28702 whole entry, looked up): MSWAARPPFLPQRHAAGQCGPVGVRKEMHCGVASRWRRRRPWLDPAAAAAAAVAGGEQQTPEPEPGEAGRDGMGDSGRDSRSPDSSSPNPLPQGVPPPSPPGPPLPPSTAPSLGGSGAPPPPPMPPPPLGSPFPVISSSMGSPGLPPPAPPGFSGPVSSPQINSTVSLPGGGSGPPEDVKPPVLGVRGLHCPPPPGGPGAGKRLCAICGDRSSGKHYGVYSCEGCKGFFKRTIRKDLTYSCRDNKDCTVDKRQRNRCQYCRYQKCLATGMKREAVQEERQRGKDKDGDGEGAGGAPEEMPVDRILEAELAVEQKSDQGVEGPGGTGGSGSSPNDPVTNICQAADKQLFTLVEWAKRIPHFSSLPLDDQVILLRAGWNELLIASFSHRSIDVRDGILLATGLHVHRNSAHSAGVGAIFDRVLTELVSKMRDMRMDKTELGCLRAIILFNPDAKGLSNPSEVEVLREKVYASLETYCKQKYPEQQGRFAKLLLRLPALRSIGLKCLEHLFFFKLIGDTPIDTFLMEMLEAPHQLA

Question: For `CCCCCCC(CO)CCCC` (stereo not given), which AC50 is on record?
Answer: 54.8 µM (active)

Question: How did the outcome turn out when `C=C(C)[C@@H]1CC=C(C)C(=O)C1` was run?
Answer: inactive

Question: Which outcome does the source give for `CC(C)(CO)[C@@H](O)C(=O)NCCC(=O)O` here?
Answer: inactive

Question: How did the outcome turn out when `CC1=NN(c2ccc(S(=O)(=O)O)cc2)C(=O)C1` was run?
Answer: inactive

Question: Which AC50 does the source give for `BrCc1cccc(Oc2ccccc2)c1` here?
Answer: 66.9 µM (active)

Question: Which outcome does the source give for `O=CN1CCOCC1` here?
Answer: inactive

Question: For `CCCCC1CCC(O)CC1` (stereo not given), which outcome is on record?
Answer: inactive

Question: With `OCc1cccc(Oc2ccccc2)c1` as the compound, how does the AC50 read?
Answer: 100 µM (active)

Question: Which AC50 does the source give for `CC(=O)c1c(C)c([N+](=O)[O-])c(C(C)(C)C)c([N+](=O)[O-])c1C` here?
Answer: 1 µM (active)

Question: With `CCCCOCC` as the compound, how does the outcome read?
Answer: inactive

Question: With `CCCCCCCCCC(=O)OC` as the compound, how does the AC50 read?
Answer: 47 µM (active)

Question: For `ClC(c1ccccc1)(c1ccccc1)c1ccccc1`, which outcome is on record?
Answer: inactive

Question: Which outcome does the source give for `Cc1ccc(-c2ccccc2)cc1` here?
Answer: inactive

Question: For `Cc1ccc(S(=O)(=O)Oc2ccc(N=Nc3ccc(-c4ccc(N=Nc5c(O)ccc6cc(S(=O)(=O)O)cc(S(=O)(=O)O)c56)c(C)c4)cc3C)cc2)cc1`, which outcome is on record?
Answer: inactive

Question: `CCCOCCO` was tested. Which outcome did it give?
Answer: inactive

Question: How did the AC50 turn out when `CCCCCC(C=O)=Cc1ccccc1` was run?
Answer: 73.8 µM (active)

Question: For `CC(=O)c1ccccn1`, which outcome is on record?
Answer: inactive

Question: For `Clc1ccc(C(c2ccccc2Cl)C(Cl)Cl)cc1` (stereo not given), which AC50 is on record?
Answer: 9.66 µM (active)

Question: With `NC(=S)NNC(N)=S` as the compound, how does the outcome read?
Answer: inactive

Question: With `Nc1ccc2cc(S(=O)(=O)O)cc(O)c2c1N=Nc1ccccc1C(F)(F)F` as the compound, how does the AC50 read?
Answer: 14.8 µM (active)

Question: Which outcome does the source give for `C1CCOC1` here?
Answer: inactive

Question: For `CS(=O)(=O)OCCCCOS(C)(=O)=O`, which outcome is on record?
Answer: inactive

Question: `O=C(O)c1cccnc1C(=O)O` was tested. Which outcome did it give?
Answer: inactive

Question: With `COc1ccccc1N=Nc1c(S(=O)(=O)O)cc2cc(S(=O)(=O)O)cc(NC(C)=O)c2c1O` as the compound, how does the outcome read?
Answer: inactive

Question: For `C/C=C(\C)C(=O)OCCc1ccccc1`, which outcome is on record?
Answer: inactive

Question: With `CC1(C)CCC[C@]2(C)[C@H]3CCO[C@]3(C)CC[C@@H]12` as the compound, how does the outcome read?
Answer: inactive

Question: For `CC(C=O)Cc1ccc(C(C)(C)C)cc1` (stereo not given), which outcome is on record?
Answer: inactive

Question: Which AC50 does the source give for `Cc1cccc(Nc2ccccc2)c1` here?
Answer: 28 µM (active)

Question: `CC(=O)OCCCc1ccccc1` was tested. Which outcome did it give?
Answer: inactive

Question: Which outcome does the source give for `O=C(O)c1cc(C(=O)O)cc([N+](=O)[O-])c1` here?
Answer: inactive

Question: How did the AC50 turn out when `CCc1cc(C(C)(C)C)c(O)c(C(C)(C)C)c1` was run?
Answer: 0.325 µM (active)

Question: How did the outcome turn out when `CC(=O)O[C@@H]1C[C@@H]2CC[C@@]1(C)C2(C)C` was run?
Answer: inactive

Question: With `CN1C(=O)c2ccccc2C1=O` as the compound, how does the outcome read?
Answer: inactive

Question: For `CCC(Cl)C(Cl)C(Cl)CC(Cl)C(Cl)C(C)Cl` (stereo not given), which AC50 is on record?
Answer: 16.4 µM (active)

Question: `CC1C2CC(CC2C2CCCC(O)C2)C1(C)C` (stereo not given) was tested. Which outcome did it give?
Answer: inactive

Question: Which outcome does the source give for `O=C(CS)OCCOC(=O)CS` here?
Answer: inactive

Question: For `O=C1OC(=O)c2c(Cl)c(Cl)c(Cl)c(Cl)c21`, which outcome is on record?
Answer: inactive

Question: How did the AC50 turn out when `N[C@@H](Cc1cc(I)c(Oc2cc(I)c(O)c(I)c2)c(I)c1)C(=O)O` was run?
Answer: 69 µM (active)

Question: `Clc1cc(Cl)c(-c2c(Cl)c(Cl)cc(Cl)c2Cl)cc1Cl` was tested. Which outcome did it give?
Answer: inactive

Question: `CC(C)CCOC(=O)c1ccccc1` was tested. Which outcome did it give?
Answer: inactive
